Laboratory results reported in ChEMBL document CHEMBL3988442, “University of Dundee, Small-Polar-MMV Screening Library” (2021).
The campaign covered roughly 48,000 compounds. About 13,000 (27%) showed an effect of 50% or more. The list shows a part of the results.

test system: Wolbachia pipientis; assay: Anti-Wolbachia Cell-Based Screen; assay type: functional; parameters: scale not given: in the data most compounds retested in dose-response had high values; conditions: 5 µM

Compound | Percent Effect [%]
CC(=O)N1CC[C@H]2OCC[C@@H](C(=O)Nc3cccnc3C)[C@@H]2C1 | 106.3
CCC1=NN2C(=N)/C(=C\c3cccn3-c3ccc(Cl)cc3)C(=O)N=C2S1 | 96.44
CSCc1cc(F)ccc1CNCc1ccncc1 | 99.15
CC(C)=CCN1CCN(CCCOc2ccccc2)[C@H]2CS(=O)(=O)C[C@H]21 | -8.839
CC(C)=CCCC(C)CN1CCC(n2cc(C(C)(C)O)nn2)CC1 (stereo not drawn) | -10.5
COc1cc(OC)cc(C(=O)NCc2nn(C)c3c2COCC3)c1 | 121.8
Cc1cc(NC(=O)N2CCN(c3cccs3)CC2)ccc1C(N)=O | 6.081
CCn1nnc2c1C(COC)CN(C(=O)Cc1cccs1)C2 (stereo not drawn) | -3.417
O=C(NC1CCC1)C1CCC2(CN(C(=O)c3ccno3)C2)O1 (stereo not drawn) | 2.059
CCOCc1nn(C)c2c1CN(C(=O)c1ccno1)CC2 | -1.809
Cc1c(CN2CCCC2(C)C(=O)N2CCOCC2)cnn1C (stereo not drawn) | 169.3
O=C(O)C(F)(F)F.O=C(c1ccco1)N1C[C@@H]2CN(c3ccccn3)C[C@@H]2C1 | -23.25
CC(=O)N1CCCN(C(=O)c2cnn(C(C)(C)C)c2C)CC1 | 120.5
CC(C)c1nc(CN(C)C(=O)CNC(N)=O)cs1 | -43.04
Cc1cnn(CC2CCCN2Cc2nc3ccccc3nc2C)c1 (stereo not drawn) | 3.797
CC(=O)N1CCC(Nc2ccc(Br)cc2C#N)C1 (stereo not drawn) | -20.23
O=C(CCc1cc2n(n1)CCCN(C(=O)c1ccccn1)C2)NC1CC1 | 1.644
CCOc1ccc(N(CCC#N)C(=O)c2ccc(SC)nc2)cc1 | -11.41
CN(C)c1ccc(C(CNS(=O)(=O)c2cccs2)N2CCCC2)cc1 (stereo not drawn) | 108.3
CC(C)n1cnc(-c2nc(C(=O)N3CCCC3)c3ccccn23)c1 | -0.8191
O=C(O)c1cn(CC2CCCN(c3nccc4occc34)C2)nn1 (stereo not drawn) | 6.714
Cc1ncsc1CCN(C)C1CCN(c2ncnc3[nH]cnc23)CC1 | 13.21
O=C(CN1CCS(=O)(=O)CC1)Nc1ccc(N2CCCC2)nc1 | 0.8889
O=C(NCc1ccco1)[C@H]1C[C@H]2OCC[C@H]2N(C(=O)c2ccnnc2)C1 | 110.4
CCNC(=O)N1CCN(C(=O)c2cc(Cl)cc3cccnc23)CC1 | -12.31
COCC(C)NC(=O)c1cn(C(C)C)cc2c(=O)[nH]nc1-2 (stereo not drawn) | 106.6
Nc1ccnc(N2CCC(Cc3ccccc3Cl)(C(=O)O)CC2)n1 | 5.255

Compound | Percent Effect [%]
CCc1nc(CN2CCCN(CC(=O)Nc3cccnc3)CC2)no1 | 22.91
NCC(c1ccc(Cl)cc1)N1CCc2sccc2C1 (stereo not drawn) | 85.2
Cc1ccc(CN2C[C@H]3CN(Cc4ccccc4Cl)CCN3C2=O)cc1 | 5.801
COCCCSc1ccc(NCc2ccc(C)cn2)cc1 | -7.055
Cc1ncsc1CN1C[C@@H]2COC[C@]2(C(=O)NC(C)C)C1.O=C(O)C(F)(F)F | -19.77
CC(C)N1C(=O)C[C@H]2[C@@H]1CCN2C(=O)c1ccco1 | -5.125
O=C(CC1CCCO1)NCCc1ccc(Br)cc1F (stereo not drawn) | 2.724
CCOCC(=O)N1C[C@@H](NC(C)=O)[C@H](c2ccc(OC)cc2)C1 | 0.296
COc1cn(-c2ccccc2)nc1C(=O)NCCN1CCCC(C)C1 (stereo not drawn) | 85.45
c1cnnc(N2CCCC2CNCc2nc(C3CC3)no2)c1 (stereo not drawn) | 6.175
Cc1nc2c(c(NC(C)c3nnn[nH]3)n1)Cc1ccccc1OC2 (stereo not drawn) | 97.46
COc1c(CNC2CCc3c(F)cccc32)c(C)nn1C.Cl (stereo not drawn) | 125.6
COCC1CN(C(=O)c2ccccn2)Cc2nccn2C1 (stereo not drawn) | 101.9
Cc1cccc(CN2C[C@H]3CCC[C@@]3(COCc3csc(C)n3)C2)n1.O=C(O)C(F)(F)F.O=C(O)C(F)(F)F | -5.241
Cc1cc(=O)n(C)cc1NC(=O)Cc1cccc(Cl)c1 | 5.962
COc1ccnc(N2CCN(C(=O)CN3CCCC3=O)CC2)n1 | -1.755
Cc1cc(=O)n(CC(=O)NCCC(C)C)c(-c2cccc(Cl)c2)n1 | -16.01
CCc1noc(CNc2ccc(C(=O)N3CCCC(C)C3)cc2C)n1 (stereo not drawn) | -0.296
COc1ccc([C@@H]2C[C@H](NC(C)=O)C[C@H](Cc3ccccc3)O2)cn1 | -17
c1ccc(Cc2nnc([C@H]3CCN(C4CCCCC4)C3)o2)cc1 | 3.661
COC(=O)c1cc2n(n1)CCN(C(=O)c1csc(CN(C)C)n1)C2 | 85.52
Cc1cccc(C(=O)N2CCn3cnc(COCC4CC4)c3C2)n1 | -8.525
CSc1c[nH]nc1NS(=O)(=O)c1cc(F)ccc1Cl | 16.47
Cc1nnn2c1COCC(CNC(=O)c1cnoc1C)C2 (stereo not drawn) | -0.1551
CC(=O)NCc1noc2c1CN(CCN1CCCC1)CC2.O=C(O)C(F)(F)F.O=C(O)C(F)(F)F | -16.49
Cc1nn(C)c(C)c1C1COCCN1C(=O)c1cc(F)ccc1F (stereo not drawn) | 96.87
